From PubChem BioAssay (NCATS)
Inconclusive results are not listed. Where a call stands in place of a potency, no number is given. The source made the active and inactive calls. Unless noted, calls follow the shape of the full dose curve.

Key:
[1] = qHTS for Inhibitors of the Functional Ribonucleoprotein Complex (vRNP) of Lassa (LASV) Arenavirus: LASV Primary Screen - GLuc reporter signal (AID 1347082; calls by dose curve; tested in HEK293 reporter line; also: series mostly up to about 57 µM; nearly all actives have a fitted effect of over 60% in size)
[2] = qHTS for Inhibitors of the Functional Ribonucleoprotein Complex (vRNP) of Lassa (LASV) Arenavirus: Viability assay - alamar blue signal for LASV Primary Screen (AID 1347083; calls by dose curve; tested in HEK293 reporter line; also: nearly all actives have a fitted effect of over 80% in size; also: potency is read from the fitted curve at half-maximal effect)
[3] = qHTS for Inhibitors of the Functional Ribonucleoprotein Complex (vRNP) of Lymphocytic Choriomeningitis Arenaviruses (LCMV): Viability assay - alamar blue signal for LCMV Primary Screen (AID 1347085; calls by dose curve; tested in HEK293 reporter line; also: nearly all actives have a fitted effect of over 80% in size; also: potency is read from the fitted curve at half-maximal effect)
[4] = molecular target: Nucleoprotein (Lymphocytic choriomeningitis virus (strain Armstrong)) (UniProt P09992); assay: qHTS for Inhibitors of the Functional Ribonucleoprotein Complex (vRNP) of Lymphocytic Choriomeningitis Arenaviruses (LCMV): LCMV Primary Screen - GLuc reporter signal (AID 1347086); also: nearly all actives have a fitted effect of over 70% in size; also: potency is read from the fitted curve at half-maximal effect
Chain of Nucleoprotein (Lymphocytic choriomeningitis virus (strain Armstrong)) (P09992 whole entry, looked up): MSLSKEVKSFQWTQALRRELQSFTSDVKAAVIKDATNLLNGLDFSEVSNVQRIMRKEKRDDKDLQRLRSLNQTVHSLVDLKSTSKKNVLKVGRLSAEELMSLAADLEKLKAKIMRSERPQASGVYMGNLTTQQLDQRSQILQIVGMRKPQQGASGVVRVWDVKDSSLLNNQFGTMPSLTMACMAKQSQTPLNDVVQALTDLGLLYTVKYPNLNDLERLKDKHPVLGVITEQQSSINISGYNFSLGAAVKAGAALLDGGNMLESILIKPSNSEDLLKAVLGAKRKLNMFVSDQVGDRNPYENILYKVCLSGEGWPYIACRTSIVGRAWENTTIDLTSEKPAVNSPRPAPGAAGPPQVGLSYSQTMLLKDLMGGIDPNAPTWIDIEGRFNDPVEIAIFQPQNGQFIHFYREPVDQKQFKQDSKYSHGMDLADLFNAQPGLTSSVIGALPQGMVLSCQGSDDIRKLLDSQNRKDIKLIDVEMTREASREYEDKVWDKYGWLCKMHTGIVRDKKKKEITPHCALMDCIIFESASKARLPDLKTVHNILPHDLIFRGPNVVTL

Compound | Potency [1] | Potency [2] | Potency [3] | Potency [4]
C=C[C@H]1CN2CC[C@H]1C[C@@H]2[C@@H](O)c1ccnc2ccc(OC)cc12 | inactive | inactive | inactive | inactive
CCC1=C[C@@H]2CN(C1)Cc1c([nH]c3ccccc13)[C@@](C(=O)OC)(c1cc3c(cc1OC)N(C)[C@H]1[C@@](O)(C(=O)OC)[C@H](OC(C)=O)[C@]4(CC)C=CCN5CC[C@]31[C@@H]54)C2 | – | inactive | inactive | inactive
N=C(N)c1ccc(OCCCCCOc2ccc(C(=N)N)cc2)cc1 | – | 38.5 µM (active) | – | –
COc1cc(NCc2ccc3nc(N)nc(N)c3c2C)cc(OC)c1OC | inactive | – | – | inactive
Cc1ccc(-n2nc(C(C)(C)C)cc2NC(=O)Nc2ccc(OCCN3CCOCC3)c3ccccc23)cc1 | inactive | – | – | inactive
CCCC(CCC)C(=O)O | inactive | – | – | inactive
C#C[C@]1(O)CC[C@H]2[C@@H]3CCC4=Cc5oncc5C[C@]4(C)[C@H]3CC[C@@]21C | inactive | – | inactive | inactive
Nc1nc(=S)c2[nH]cnc2[nH]1 | – | 17.2 µM (active) | – | –
CC(C)c1nc(CN(C)C(=O)N[C@H](C(=O)N[C@@H](Cc2ccccc2)C[C@H](O)[C@H](Cc2ccccc2)NC(=O)OCc2cncs2)C(C)C)cs1 | inactive | – | inactive | inactive
CC(=O)N(O)CCCCCNC(=O)CCC(=O)N(O)CCCCCNC(=O)CCC(=O)N(O)CCCCCN | inactive | – | inactive | inactive
NC12CC3CC(CC(C3)C1)C2 | inactive | – | inactive | inactive
CC12CC3CC(C)(C1)CC(N)(C3)C2 | inactive | – | inactive | inactive
CC(C)n1c(C=C[C@H](O)C[C@H](O)CC(=O)O)c(-c2ccc(F)cc2)c2ccccc21 | – | 2.43 µM (active) | 7.69 µM (active) | 21.7 µM (active)
CC1(C)O[C@@H]2[C@@H](CO[C@@]3(COS(N)(=O)=O)OC(C)(C)O[C@@H]23)O1 | inactive | – | inactive | inactive
O=C(c1ccccc1)c1ccc2n1CCC2C(=O)O (centres undefined) | inactive | – | inactive | inactive
